What all share (assay): protein binding microarray; high values mean tight binding
Common to all, as to details: dsDNA, one strand shown

In assay [1] the target is RELARELA (p65 homodimer) (Homo sapiens, UniProt Q04206 1-307).
In assay [2] the target is p50p50 homodimer (Homo sapiens, UniProt P19838 7-356).
Assay [3] addresses T1, p52p52 homodimer (Homo sapiens, UniProt Q00653 4-332).
T1 sequence: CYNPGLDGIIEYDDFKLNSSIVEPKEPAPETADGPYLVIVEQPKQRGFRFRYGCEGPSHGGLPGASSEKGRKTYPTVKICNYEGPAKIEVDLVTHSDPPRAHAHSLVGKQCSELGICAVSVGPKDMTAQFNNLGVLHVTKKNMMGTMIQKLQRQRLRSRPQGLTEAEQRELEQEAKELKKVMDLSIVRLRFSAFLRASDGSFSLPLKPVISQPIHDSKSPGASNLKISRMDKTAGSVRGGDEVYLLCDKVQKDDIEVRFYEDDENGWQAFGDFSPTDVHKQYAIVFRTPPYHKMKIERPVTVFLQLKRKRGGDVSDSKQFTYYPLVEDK

The target of assay [4] is RELA (p65) subunit of heterodimer;p50 subunit (Homo sapiens;Homo sapiens, UniProt Q04206;P19838 1-307;7-356).
Assay [5] deals with RELA (p65) subunit of heterodimer;p52 subunit (Homo sapiens;Homo sapiens, UniProt Q04206;Q00653 1-307;4-332).
Assay [6] concerns the target RELB subunit;p50 subunit (Homo sapiens;Homo sapiens, UniProt Q01201;P19838 120-401;7-356).
The target of assay [7] is T2, RELB subunit;p52 subunit (Homo sapiens;Homo sapiens, UniProt Q01201;Q00653 120-401;4-332).
T2 sequence 1: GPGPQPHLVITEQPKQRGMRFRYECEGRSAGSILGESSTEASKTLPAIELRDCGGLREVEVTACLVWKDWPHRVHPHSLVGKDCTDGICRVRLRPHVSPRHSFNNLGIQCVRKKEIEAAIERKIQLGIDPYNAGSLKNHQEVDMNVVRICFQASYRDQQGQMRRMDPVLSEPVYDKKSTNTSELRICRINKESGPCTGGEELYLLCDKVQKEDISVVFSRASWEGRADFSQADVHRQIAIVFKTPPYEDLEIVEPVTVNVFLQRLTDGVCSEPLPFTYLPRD
T2 sequence 2: T1 sequence

The target in assay [8] is C-Rel subunit;p50 subunit (Homo sapiens;Homo sapiens, UniProt Q04864;P19838 1-285;7-356).
Assay [9] has as its target T3, C-Rel subunit;p52 subunit (Homo sapiens;Homo sapiens, UniProt Q04864;Q00653 1-285;4-332).
T3 sequence 1: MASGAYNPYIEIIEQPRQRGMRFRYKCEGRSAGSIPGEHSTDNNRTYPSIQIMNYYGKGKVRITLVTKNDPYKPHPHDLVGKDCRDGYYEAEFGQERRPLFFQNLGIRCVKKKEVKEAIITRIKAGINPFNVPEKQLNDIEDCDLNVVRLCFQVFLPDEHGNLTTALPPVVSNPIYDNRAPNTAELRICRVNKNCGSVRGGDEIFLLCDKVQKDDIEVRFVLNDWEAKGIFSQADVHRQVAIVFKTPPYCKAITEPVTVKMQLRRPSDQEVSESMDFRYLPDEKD
T3 sequence 2: T1 sequence

RELARELA (p65 homodimer), sequence (Q04206 1-307): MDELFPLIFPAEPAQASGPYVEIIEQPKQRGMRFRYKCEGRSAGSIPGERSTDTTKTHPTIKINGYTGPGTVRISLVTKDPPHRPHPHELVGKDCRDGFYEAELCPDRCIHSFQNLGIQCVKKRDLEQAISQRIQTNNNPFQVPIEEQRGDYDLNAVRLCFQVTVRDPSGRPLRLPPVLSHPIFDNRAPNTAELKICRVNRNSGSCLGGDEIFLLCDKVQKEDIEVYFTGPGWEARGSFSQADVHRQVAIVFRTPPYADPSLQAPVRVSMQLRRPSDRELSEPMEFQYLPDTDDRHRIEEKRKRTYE
RELA (p65) subunit of heterodimer;p50 subunit, sequence (Q04206 1-307, chain 1 of 2): as the sequence (Q04206 1-307) above
RELA (p65) subunit of heterodimer;p50 subunit, sequence (P19838 7-356, chain 2 of 2): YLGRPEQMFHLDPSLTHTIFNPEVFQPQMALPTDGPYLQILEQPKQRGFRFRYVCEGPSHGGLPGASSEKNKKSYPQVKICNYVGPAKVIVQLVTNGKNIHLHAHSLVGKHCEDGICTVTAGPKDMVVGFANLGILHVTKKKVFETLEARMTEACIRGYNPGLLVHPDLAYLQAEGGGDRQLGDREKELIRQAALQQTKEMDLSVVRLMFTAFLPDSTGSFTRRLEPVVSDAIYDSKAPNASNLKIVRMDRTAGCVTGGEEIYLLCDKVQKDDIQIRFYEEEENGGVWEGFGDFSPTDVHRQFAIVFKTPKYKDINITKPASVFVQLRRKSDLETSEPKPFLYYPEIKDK
p50p50 homodimer, sequence (P19838 7-356): as the sequence (P19838 7-356, chain 2 of 2) above

Take GAAAAGTCCCT: the binding signal turned out to be 1.43 z-score in [1]; 1.36 z-score in assay [2]; 2.5 z-score in assay [3]; 2.07 z-score in [4]; 1.79 z-score in [5]; 2.67 z-score in [6]. The figures for the binding signal in assay [7], in [8] and in [9] were 2.22 z-score, 1.59 z-score and 2.16 z-score, respectively.

Consider AGGTAGGCCCT, for which the binding signal is -0.932 z-score in assay [1]; -0.756 z-score in assay [2]; -0.535 z-score in [3]; -0.978 z-score in [4]; -0.63 z-score in [5]; -0.647 z-score in assay [6]. Moreover, the binding signal was -0.561 z-score in [7], -1.13 z-score in [8] and -0.598 z-score in assay [9].

As for AAGTGATTCCT, the binding signal is -0.0511 z-score in assay [1]; -0.869 z-score in assay [2]; -0.482 z-score in [3]; -0.602 z-score in assay [4]; -0.719 z-score in assay [5]; -0.843 z-score in assay [6]. Further, the figures for the binding signal in assay [7], in [8] and in assay [9] were -0.976 z-score, -0.572 z-score and -0.598 z-score, respectively.

GGGTTGACCCT: the binding signal in assay [1] was -0.0795 z-score; in assay [2], -0.785 z-score; in [3], -0.387 z-score; in assay [4] it was -0.407 z-score; in assay [5], -0.336 z-score; in assay [6], -0.554 z-score. In addition, the results for the binding signal in [7], in [8] and in assay [9] were -0.73 z-score, -0.769 z-score and -0.115 z-score, respectively.

As for AGGGGGGCCCT, the binding signal in assay [1] is -0.0645 z-score; in assay [2], 0.812 z-score; in assay [3], 0.991 z-score; in assay [4] it was 0.478 z-score; in [5] it was 1.13 z-score; in assay [6], 0.542 z-score. Moreover, the figures for the binding signal in assay [7], in [8] and in assay [9] were 1.2 z-score, 0.525 z-score and 1.04 z-score, respectively.

For the sequence AAGAGCTTCCC, the binding signal was 0.146 z-score in assay [1]; -0.795 z-score in assay [2]; -0.487 z-score in assay [3]; -0.305 z-score in assay [4]; -0.49 z-score in [5]; -0.563 z-score in assay [6]. Further, the binding signal in [7] was -0.671 z-score; in [8], -0.423 z-score; in assay [9], -0.463 z-score.

Consider AGAATTGCCCT, for which the binding signal was 0.531 z-score in assay [1]; -0.747 z-score in assay [2]; -0.409 z-score in [3]; 0.222 z-score in [4]; -0.0792 z-score in assay [5]; -0.516 z-score in assay [6]. Besides, the figures for the binding signal in [7], in assay [8] and in assay [9] were -0.558 z-score, -0.0961 z-score and 0.0532 z-score, respectively.

Regarding GAAGATACCCT, the binding signal was -0.565 z-score in assay [1]; 0.622 z-score in assay [2]; 0.0699 z-score in assay [3]; 0.217 z-score in assay [4]; 0.0853 z-score in [5]; 0.142 z-score in [6]. Also, the figures for the binding signal in assay [7], in assay [8] and in assay [9] were 0.032 z-score, -0.0626 z-score and 2.91e-05 z-score, respectively.

GGATGACTCCC: the binding signal in assay [1] was -0.304 z-score; in assay [2], -0.794 z-score; in [3] it was -0.473 z-score; in assay [4] it was -0.49 z-score; in assay [5], -0.701 z-score; in assay [6] it was -0.618 z-score. Also, the results for the binding signal in assay [7], in assay [8] and in assay [9] were -0.826 z-score, -0.932 z-score and -0.692 z-score, respectively.

As to CAAAAGACCCT, the binding signal in [1] was -0.503 z-score; in [2] it was 0.305 z-score; in [3] it was -0.0206 z-score; in [4] it was 0 z-score; in assay [5], 0.196 z-score; in assay [6], -0.111 z-score. In addition, the binding signal was -0.0281 z-score in assay [7], -0.615 z-score in assay [8] and 0.0358 z-score in [9].

Turning to AAGGAGCTCCC, the binding signal in [1] is -0.693 z-score; in [2], -0.999 z-score; in assay [3] it was -0.562 z-score; in assay [4] it was -0.64 z-score; in assay [5] it was -0.893 z-score; in assay [6], -0.741 z-score. For the same sequence, the binding signal in [7] was -0.874 z-score; in [8], -0.927 z-score; in assay [9], -0.843 z-score.

In the case of AGAGTAGCCCT, the binding signal in assay [1] was -0.721 z-score; in assay [2], -1.16 z-score; in assay [3] it was -0.729 z-score; in assay [4], -0.963 z-score; in [5] it was -0.869 z-score; in assay [6] it was -0.78 z-score. In addition, the binding signal in assay [7] is -0.814 z-score; in assay [8], -1.22 z-score; in [9] it was -0.688 z-score.

In the case of GAGTTATCCCT, the binding signal in assay [1] was -0.151 z-score; in assay [2] it was 0.156 z-score; in assay [3] it was 0.345 z-score; in assay [4] it was -0.075 z-score; in assay [5] it was 0.135 z-score; in [6], 0.201 z-score. Also, the binding signal in assay [7] was 0.304 z-score; in assay [8], -0.0693 z-score; in [9] it was -0.00956 z-score.

On to AGAATGACCCC, for which the binding signal in assay [1] is -0.278 z-score; in assay [2], -0.204 z-score; in assay [3], -0.112 z-score; in assay [4], -0.177 z-score; in assay [5], -0.287 z-score; in [6], -0.428 z-score. The binding signal in assay [7] is -0.388 z-score; in assay [8], -0.442 z-score; in assay [9], -0.311 z-score.

Consider CGAAGTTCCCT, for which the binding signal worked out at 0.618 z-score in assay [1]; 0.819 z-score in [2]; 0.347 z-score in assay [3]; 0.834 z-score in [4]; 0.752 z-score in [5]; 0.603 z-score in assay [6]. The binding signal amounted to 0.672 z-score in assay [7], 0.425 z-score in [8] and 0.379 z-score in assay [9].
